According to article PMC9838217, “Structure of SALL4 zinc finger domain reveals link between AT-rich DNA binding and Okihiro syndrome”:
Numbering of substitutions follows the chain as printed.

Assays:
Experiment in all cases: HT-SELEX; high values mean tight binding
Settings in all cases: protein: recombinant; vector His6-GST; dsDNA, one strand shown
SALL4 ZFC4 WT (HT-SELEX) = biological target: T1, SALL4 ZFC4 WT (HT-SELEX) (Mus musculus, UniProt Q8BX22 870-940)
T1 sequence: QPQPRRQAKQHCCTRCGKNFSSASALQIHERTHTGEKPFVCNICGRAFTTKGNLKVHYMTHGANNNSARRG
Outline: (§1)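 DNA from a random library (1.5 µg in the first cycle, 200 ng afterwards) was incubated with purified recombinant mouse SALL4 zinc finger cluster 4, residues 870–940 (1 µg), for 10 min at room temperature in 100 µl buffer: 10 mM Tris–HCl pH 7.5, 50 mM NaCl, poly(dI-dC), DTT. Bound complexes were pulled down on Ni2+ beads, washed and PCR-amplified, and the selection was repeated for up to 6 cycles in triplicate. MiSeq reads were scanned for 6-mers, and binding signal is each canonical k-mer's read fraction as fold change over the initial random library.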

[1] = biological target: T2, SALL4 ZFC4 R900W (HT-SELEX) (Mus musculus, UniProt Q8BX22 870-940, R900W)
T2 sequence: T1 sequence with R31W
Outline: as §1

[2] = biological target: T3, SALL4 ZFC4 G921D (HT-SELEX) (Mus musculus, UniProt Q8BX22 870-940, G921D)
T3 sequence: T1 sequence with G52D
Outline: as §1

Row | Sequence | binding signal (SALL4 ZFC4 WT (HT-SELEX)) | binding signal [1] | binding signal [2]
1 | CACATG | 0.752 ± 0.0217 fold-change vs cycle 0 | 0.8671 ± 0.00649 fold-change vs cycle 0 | 0.925 ± 0.0436 fold-change vs cycle 0
2 | ATAACG | 1.39 ± 0.0783 fold-change vs cycle 0 | 1.3 ± 0.0579 fold-change vs cycle 0 | 1.23 ± 0.0819 fold-change vs cycle 0
3 | ACTTAG | 1.38 ± 0.0593 fold-change vs cycle 0 | 1.56 ± 0.0417 fold-change vs cycle 0 | 1.42 ± 0.0798 fold-change vs cycle 0
4 | CAAACA | 1.04 ± 0.0367 fold-change vs cycle 0 | 1.17 ± 0.0357 fold-change vs cycle 0 | 1.18 ± 0.0394 fold-change vs cycle 0
5 | TAGGGA | 0.931 ± 0.0124 fold-change vs cycle 0 | 0.998 ± 0.0215 fold-change vs cycle 0 | 1.02 ± 0.0328 fold-change vs cycle 0
6 | ACCACT | 0.783 ± 0.0402 fold-change vs cycle 0 | 0.885 ± 0.0293 fold-change vs cycle 0 | 0.93 ± 0.0313 fold-change vs cycle 0
7 | CAGTCA | 0.794 ± 0.0288 fold-change vs cycle 0 | 0.925 ± 0.0192 fold-change vs cycle 0 | 0.946 ± 0.028 fold-change vs cycle 0
8 | ACTAAA | 1.81 ± 0.0352 fold-change vs cycle 0 | 1.9 ± 0.121 fold-change vs cycle 0 | 1.69 ± 0.128 fold-change vs cycle 0
9 | AATTAG | 1.92 ± 0.0642 fold-change vs cycle 0 | 1.97 ± 0.0604 fold-change vs cycle 0 | 1.75 ± 0.104 fold-change vs cycle 0
10 | AATTCG | 0.945 ± 0.024 fold-change vs cycle 0 | 1.008 ± 0.0043 fold-change vs cycle 0 | 1.07 ± 0.0346 fold-change vs cycle 0
11 | CCAACC | 0.393 ± 0.0262 fold-change vs cycle 0 | 0.466 ± 0.0254 fold-change vs cycle 0 | 0.565 ± 0.0588 fold-change vs cycle 0
12 | AAGCAG | 0.683 ± 0.026 fold-change vs cycle 0 | 0.821 ± 0.0507 fold-change vs cycle 0 | 0.85 ± 0.0183 fold-change vs cycle 0
13 | GACAAC | 0.673 ± 0.0124 fold-change vs cycle 0 | 0.798 ± 0.0444 fold-change vs cycle 0 | 0.89 ± 0.0263 fold-change vs cycle 0
14 | AGATGC | 0.625 ± 0.0322 fold-change vs cycle 0 | 0.721 ± 0.0174 fold-change vs cycle 0 | 0.833 ± 0.0268 fold-change vs cycle 0
15 | TAAAAA | 3.23 ± 0.33 fold-change vs cycle 0 | 2.2 ± 0.213 fold-change vs cycle 0 | 1.92 ± 0.229 fold-change vs cycle 0
16 | CTGTTA | 1.37 ± 0.0494 fold-change vs cycle 0 | 1.47 ± 0.0717 fold-change vs cycle 0 | 1.39 ± 0.112 fold-change vs cycle 0
17 | ACAGGA | 0.851 ± 0.0194 fold-change vs cycle 0 | 1 ± 0.0486 fold-change vs cycle 0 | 1.01 ± 0.0583 fold-change vs cycle 0
18 | ACCAGG | 0.477 ± 0.0177 fold-change vs cycle 0 | 0.564 ± 0.0161 fold-change vs cycle 0 | 0.658 ± 0.055 fold-change vs cycle 0

Row | Sequence | binding signal (SALL4 ZFC4 WT (HT-SELEX)) | binding signal [1] | binding signal [2]
19 | GACAAA | 0.966 ± 0.023 fold-change vs cycle 0 | 1.08 ± 0.0338 fold-change vs cycle 0 | 1.1 ± 0.0293 fold-change vs cycle 0
20 | TATTCA | 2.4 ± 0.138 fold-change vs cycle 0 | 2.03 ± 0.0979 fold-change vs cycle 0 | 1.83 ± 0.191 fold-change vs cycle 0
21 | CAGCAA | 0.551 ± 0.0466 fold-change vs cycle 0 | 0.641 ± 0.0279 fold-change vs cycle 0 | 0.737 ± 0.0707 fold-change vs cycle 0
22 | AGATAC | 1.32 ± 0.0304 fold-change vs cycle 0 | 1.44 ± 0.052 fold-change vs cycle 0 | 1.4 ± 0.118 fold-change vs cycle 0
23 | GAATCC | 0.85 ± 0.00926 fold-change vs cycle 0 | 0.935 ± 0.0194 fold-change vs cycle 0 | 0.989 ± 0.0139 fold-change vs cycle 0
24 | AATGCC | 0.502 ± 0.015 fold-change vs cycle 0 | 0.5601 ± 0.00429 fold-change vs cycle 0 | 0.704 ± 0.0636 fold-change vs cycle 0
25 | AATGGG | 0.774 ± 0.0508 fold-change vs cycle 0 | 0.854 ± 0.0662 fold-change vs cycle 0 | 0.883 ± 0.0427 fold-change vs cycle 0
26 | AAGGGA | 0.928 ± 0.0784 fold-change vs cycle 0 | 1.09 ± 0.0682 fold-change vs cycle 0 | 1.03 ± 0.0363 fold-change vs cycle 0
27 | GTCGTA | 0.571 ± 0.0216 fold-change vs cycle 0 | 0.663 ± 0.0204 fold-change vs cycle 0 | 0.752 ± 0.0439 fold-change vs cycle 0
28 | GGAACC | 0.444 ± 0.034 fold-change vs cycle 0 | 0.539 ± 0.0289 fold-change vs cycle 0 | 0.622 ± 0.0467 fold-change vs cycle 0
29 | ATAATC | 2.69 ± 0.205 fold-change vs cycle 0 | 2.05 ± 0.113 fold-change vs cycle 0 | 1.81 ± 0.145 fold-change vs cycle 0
30 | ACTCTG | 0.817 ± 0.0779 fold-change vs cycle 0 | 0.914 ± 0.0491 fold-change vs cycle 0 | 0.937 ± 0.0411 fold-change vs cycle 0
31 | CTGATC | 0.794 ± 0.0362 fold-change vs cycle 0 | 0.948 ± 0.0293 fold-change vs cycle 0 | 1.02 ± 0.0279 fold-change vs cycle 0
32 | AGCATC | 0.703 ± 0.0384 fold-change vs cycle 0 | 0.804 ± 0.0378 fold-change vs cycle 0 | 0.887 ± 0.0448 fold-change vs cycle 0
33 | CTCTCC | 0.497 ± 0.0273 fold-change vs cycle 0 | 0.603 ± 0.0441 fold-change vs cycle 0 | 0.672 ± 0.0341 fold-change vs cycle 0
34 | AGACAG | 0.803 ± 0.00959 fold-change vs cycle 0 | 0.914 ± 0.0204 fold-change vs cycle 0 | 0.943 ± 0.0351 fold-change vs cycle 0
35 | ACATTA | 2.1 ± 0.0777 fold-change vs cycle 0 | 2.03 ± 0.0851 fold-change vs cycle 0 | 1.81 ± 0.142 fold-change vs cycle 0
36 | AAAGCT | 1.01 ± 0.0609 fold-change vs cycle 0 | 1.13 ± 0.0411 fold-change vs cycle 0 | 1.17 ± 0.0323 fold-change vs cycle 0
